# Measured values: PubChem BioAssay AID1224856 (National Center for Advancing Translational Sciences (NCATS), 2016)
# Records with an inconclusive call do not appear. Where a call stands in place of a potency, no number is given. The source made the active and inactive calls. Calls come from the whole dose curve; as a rule, active = well fitted curve in the direction sought with a large enough effect; inconclusive = small, poorly fitted or top-dose-only effect, or another doubt; inactive = no such curve, though single readings can be large or run the other way.
# Assay: Cell viability assay for measurement of the protective activity of small molecules against cell death caused by Zika virus infection in human astrocytes
# Details: human astrocytes ZIKV-induced death, ATP luminescence, 72 h; series mostly up to 46.1 µM
# Summary of the method: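 Human astrocytes (350 cells/well) were treated with compound 1 h before Zika virus infection (2 FFU/cell) and incubated 72 h at 37 °C. Viability was read as ATP-content luminescence, and results are given as percent inhibition of virus-induced viability loss.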
row,SMILES,Potency
1,O=C1CCC[C@@H]2[C@H]3CCCN4CCC[C@@H](CN12)[C@@H]34,inactive
2,O=c1[nH]nc(Sc2ncc([N+](=O)[O-])s2)n1-c1ccc2c(c1)OCCO2,inactive
3,CC(=C(CCOC(=O)C(C)C)SSC(CCOC(=O)C(C)C)=C(C)N(C=O)Cc1cnc(C)nc1N)N(C=O)Cc1cnc(C)nc1N,inactive
4,Nc1c(S(=O)(=O)O)cc(Nc2ccc(Nc3nc(Cl)nc(Nc4ccc(S(=O)(=O)O)cc4)n3)c(S(=O)(=O)O)c2)c2c1C(=O)c1ccccc1C2=O,inactive
5,O=C1C=CC[C@@H]2[C@H]3CCCN4CCC[C@@H](CN12)[C@@H]34,inactive
6,O=C1C[C@@H](c2ccc(O)cc2)Oc2cc(O)cc(O)c21,inactive
7,Oc1ccc(/C=C/c2cc(O)cc(O)c2)cc1,inactive
8,CCOCCOC(=O)/C=C/c1ccc(OC)cc1,inactive
9,O=C1c2ccccc2-[n+]2ccc3c([nH]c4ccccc43)c21,inactive
10,CCCCCCCCCCCC(=O)[O][Sn]([CH2]CCC)([CH2]CCC)[O]C(=O)CCCCCCCCCCC,inactive
11,C[C@@H](O[C@H]1OCCN(Cc2n[nH]c(=O)[nH]2)[C@@H]1c1ccc(F)cc1)c1cc(C(F)(F)F)cc(C(F)(F)F)c1,inactive
12,Nc1ccc(N=Nc2ccccc2)c(N)n1,inactive
13,COc1cccc2c1C(=O)c1c(O)c3c(c(O)c1C2=O)C[C@@](O)(C(=O)CO)C[C@@H]3O[C@H]1C[C@H](N)[C@H](O[C@@H]2CCCCO2)[C@H](C)O1,inactive
14,NC1CCC(Nc2nc(Nc3ccc(C(=O)N4CCCCC4)cc3)c3ncn(-c4cccc(F)c4)c3n2)CC1 (stereo unspecified),inactive
15,NC(=O)c1cccc2[nH]c(-c3ccc([C@H]4CCCN4)cc3F)nc12,inactive
16,O=C(O)c1ccccc1Nc1cccc(C(F)(F)F)c1,inactive
17,CN1CC(=O)N2C(Cc3c([nH]c4ccccc34)[C@H]2c2ccc3c(c2)OCO3)C1=O (stereo partly specified),inactive
18,C[C@H](NC(=O)C(=O)Nc1ccccc1C(C)(C)C)C(=O)N[C@@H](CC(=O)O)C(=O)COc1c(F)c(F)cc(F)c1F,3.88 µM (active)
19,Cc1cc(O)c2ccccc2c1O,inactive
20,COc1ccc(-c2coc3cc(O)ccc3c2=O)cc1,inactive
21,N#C/C(=C\c1ccc(O)c(O)c1)C(=O)Nc1ccccc1,inactive
22,CC1=C(CO)C(=O)O[C@@H]([C@@H](C)[C@H]2CC[C@H]3[C@@H]4C[C@H]5O[C@]56[C@@H](O)C=CC(=O)[C@]6(C)[C@@H]4CC[C@]23C)C1,inactive
23,O=C(O)c1ccccc1NCCc1ccccc1,inactive
24,COc1ccc2nc(NC(=O)Nc3ccccc3)sc2c1,inactive
25,O[C@@H](COc1cccc2ncccc12)CN1CCN(C2c3ccccc3[C@@H]3[C@H](c4ccccc42)C3(F)F)CC1 (stereo partly specified),inactive
26,CCCCCNC(=O)N1CCC(CN(Cc2ccc(Cl)cc2)Cc2ccc([N+](=O)[O-])s2)C1 (stereo unspecified),inactive
